In all, about 39,000 sequences were measured (“fluorescence intensity (a.u.)”: median about 4,300, highest 2% from about 39,000 on). The sample holds the highest values, similar sequences and a random draw of the others, so the mix is not that of the screen.

The experiment deals with T1, OsSMF1 (Oryza sativa, UniProt Q6ZLB0 1-436).
T1 sequence: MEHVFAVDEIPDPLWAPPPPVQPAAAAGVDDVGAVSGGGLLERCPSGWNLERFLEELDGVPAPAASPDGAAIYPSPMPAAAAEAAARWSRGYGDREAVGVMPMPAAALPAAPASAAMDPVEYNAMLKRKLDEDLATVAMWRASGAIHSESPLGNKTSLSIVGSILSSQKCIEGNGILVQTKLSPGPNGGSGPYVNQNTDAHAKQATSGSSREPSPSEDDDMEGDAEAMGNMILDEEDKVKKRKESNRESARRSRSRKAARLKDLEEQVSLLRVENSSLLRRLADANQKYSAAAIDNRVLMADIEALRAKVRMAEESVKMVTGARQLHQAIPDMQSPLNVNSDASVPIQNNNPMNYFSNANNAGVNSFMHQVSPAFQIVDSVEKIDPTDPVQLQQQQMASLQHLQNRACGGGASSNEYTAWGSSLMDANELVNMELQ
Put plainly: protein-binding microarray (RPBM); PBS, 2% BSA, 51.3 ng/ul salmon testes DNA, 50 uM zinc acetate, 200 nM TF, 25 C, 1 h; high values mean tight binding. As to conditions: protein: recombinant; tags: N-terminal polyhistidine and DsRed monomer fusion (pET32a); chain copies: 2; label: CyDye5-dUTP incorporated in the synthesized complementary strand; 3' TTTTT single-stranded linker to array surface; dsDNA, one strand shown. The method in brief: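 The binding signal for each feature is its fluorescence intensity in arbitrary units. An Axon 4000B scanner was used to read a custom Agilent array that had been made double-stranded with Cy5-dUTP primer extension, blocked with 2% BSA, incubated at 25 °C for 1 h with 200 nM protein in PBS, 2% BSA, salmon testes DNA and 50 µM zinc acetate, and washed. The protein was an N-terminal polyhistidine–DsRed transcription factor fusion from E. coli BL21-CodonPlus, purified on Ni–NTA.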
Take “CCGAAGGAGTACGTGCCAAGTCGGCCCATCAGGCCCACGTCGGAGTCACCTAGTGCAG”: the binding signal was 4010 fluorescence intensity (a.u.). The result for “GCAGTTTGTCTCATGTGCTGCTGACTAGATATTGATCATACGGAGTCACCTAGTGCAG” reads 11400 fluorescence intensity (a.u.); that for “TTAGTATGTGATTAATTTAGTATTAATTATTTAACTATAACGGAGTCACCTAGTGCAG”, 31900 fluorescence intensity (a.u.); that for “TCAGCGGCAGCCCACCCGACTGGGCCGGTCATCGGCGCCACGGAGTCACCTAGTGCAG”, 3470 fluorescence intensity (a.u.). The result for “CCTACCACTGTTGAGTAACCACGTCTTTCGACGTATGCAGCGGAGTCACCTAGTGCAG” reads 6930 fluorescence intensity (a.u.). For “GCGGGGTTGGAGGAGGAGGAGGTGGTGGTGGTGGTGGTGGCGGAGTCACCTAGTGCAG”, the binding signal is 4860 fluorescence intensity (a.u.).

For “AGCTTTTCTTTTCTACACAAAGGGAAGGGAAAGAAGAAACCGGAGTCACCTAGTGCAG”, the binding signal was 37800 fluorescence intensity (a.u.).

Take “TAACTTCTTGCAGAAATGCCTCGTCATCGGTGACGCCGTTCGGAGTCACCTAGTGCAG”: the binding signal was 4870 fluorescence intensity (a.u.). For “CTTGCCGTCGACGCGAAGGAACCGCCACCCGACGTCAGCTCGGAGTCACCTAGTGCAG”, the binding signal is 5610 fluorescence intensity (a.u.). As for “TCACGCGTAGCTTCGCCGCTACGTGGCCTCGCGCACGTTACGGAGTCACCTAGTGCAG”, the binding signal is 5500 fluorescence intensity (a.u.).

On to “GCCGACACGTCGCGACGCCGCTTGCCACGCGCCACGCGCGCGGAGTCACCTAGTGCAG”, for which the binding signal was 6450 fluorescence intensity (a.u.). Consider “AGAAAATGTGGAATGACGCAAATGCCCTTCTGCCTCCTCGCGGAGTCACCTAGTGCAG”, for which the binding signal is 5440 fluorescence intensity (a.u.). As for “TGCGATTGATTCGGTATTAGAGCCTGCATACGTGTCATCTCGGAGTCACCTAGTGCAG”, the binding signal was 22100 fluorescence intensity (a.u.). Consider “CCAAGCAAGCATACAGAGAGCAATAAAAGTATAAAACACACGGAGTCACCTAGTGCAG”, for which the binding signal is 4950 fluorescence intensity (a.u.). In the case of “CAGGAATTGAACTATTAAGATCCATTATGTTGCTCTAAAACGGAGTCACCTAGTGCAG”, the binding signal was 3310 fluorescence intensity (a.u.). For “CGCCCACCTATCTTACCACTGACACATTGGCCCCACCACCCGGAGTCACCTAGTGCAG”, the binding signal is 4120 fluorescence intensity (a.u.). Turning to “AAACGGATAAGTTAGTAAGTAATTTCTTCCCTCCTAATTTCGGAGTCACCTAGTGCAG”, the binding signal is 45900 fluorescence intensity (a.u.). The result for “ATATGTGGGTCTCATGCTGACTCATCCGCCACGTCAGATACGGAGTCACCTAGTGCAG” reads 42600 fluorescence intensity (a.u.); that for “TTCTTCTTCTATTCCACGTCCACGTGTATGGCCAGGAGTTCGGAGTCACCTAGTGCAG”, 16100 fluorescence intensity (a.u.). Next, “GGGGAGCTTTGCCCCTGCGCACACTTGTCACGCTCACGCACGGAGTCACCTAGTGCAG”: 3220 fluorescence intensity (a.u.); “ACGGGCTCGTCGAGCTGCTCTGGTGCAATGGCCACGTCATCGGAGTCACCTAGTGCAG”: 28400 fluorescence intensity (a.u.); “TTTGCTCGTTGGCAGCGGCCAGCAGGCACGTGTAACGGCGCGGAGTCACCTAGTGCAG”: 4190 fluorescence intensity (a.u.).

With “GTGTGGGGCCACGTCACAGTGGGCCCCATATGTCGGTGGGCGGAGTCACCTAGTGCAG”, the binding signal was 12700 fluorescence intensity (a.u.). As to “AAGTAGCCCGGATCTCCCAGCTTCCCTCGAGCTGACCTCACGGAGTCACCTAGTGCAG”, the binding signal was 3960 fluorescence intensity (a.u.).

Consider “CACACTGAGTCAGCTGCCACGTCGGATAAAACCGGAGTCACGGAGTCACCTAGTGCAG”, for which the binding signal was 10500 fluorescence intensity (a.u.). Take “GGGGACATTACTCCGTGGTTTACATGTCATCCAAATAGTTCGGAGTCACCTAGTGCAG”: the binding signal was 5320 fluorescence intensity (a.u.). For the sequence “ATCTGCTTTGTGAGGCACATGAAGCTGGAGATATCTGTCACGGAGTCACCTAGTGCAG”, the binding signal is 4740 fluorescence intensity (a.u.). The result for “AAGTAGTGTCTATGGTGCCATGTCAATAGGACATCATAATCGGAGTCACCTAGTGCAG” reads 3920 fluorescence intensity (a.u.); that for “CAAAAGGGAATGCTTTAGGCAGATCATGGAGATAAAGACTCGGAGTCACCTAGTGCAG”, 39000 fluorescence intensity (a.u.); that for “TTTGGTTAGTGAATTTAGCTATCCTCTCCTTGACTTCCTACGGAGTCACCTAGTGCAG”, 3660 fluorescence intensity (a.u.). Take “GGGTGATTGAATCCTTGTCATCTAGTGTAAGGCATCTTTCCGGAGTCACCTAGTGCAG”: the binding signal is 4510 fluorescence intensity (a.u.). For the sequence “GTTCCCTTTGTATTTCACACCTTGAGATGGTGACTGATCCCGGAGTCACCTAGTGCAG”, the binding signal was 3940 fluorescence intensity (a.u.). As for “GGAGCGCGGACTCGCCGGCCAGCCGCGTCACGCGCTGGCGCGGAGTCACCTAGTGCAG”, the binding signal was 6650 fluorescence intensity (a.u.). On to “AATCCGCCGAGGGACTTATTGTGACCGGTTTTGATTAGTTCGGAGTCACCTAGTGCAG”, for which the binding signal is 19600 fluorescence intensity (a.u.).

On to “CGAGAGCGAACGGCCGTCTGCCACGTCACTTTCGCCACCCCGGAGTCACCTAGTGCAG”, for which the binding signal was 41900 fluorescence intensity (a.u.).

As for “GCAACATAACCCATCCTAGATTGCTATATATTGGGACGAACGGAGTCACCTAGTGCAG”, the binding signal is 65500 fluorescence intensity (a.u.).

Regarding “CCCGTGACGTGTCGGCATCGGAGGGCCCCTCGTCGGGGTCCGGAGTCACCTAGTGCAG”, the binding signal was 10200 fluorescence intensity (a.u.).

With “CCTACACTGAAGTTAAGCAGATCTTCCAGGCCTCGTGTTTCGGAGTCACCTAGTGCAG”, the binding signal is 43800 fluorescence intensity (a.u.). For “ATATTTAACAACGGATCAAATGATAGGAAAATAATTAATACGGAGTCACCTAGTGCAG”, the binding signal was 4700 fluorescence intensity (a.u.). Regarding “CATCGTCCGCCGTGACACGCTGGCGGAGTCCGTGGTGCTACGGAGTCACCTAGTGCAG”, the binding signal is 5010 fluorescence intensity (a.u.).

Consider “CGTCGATTAATTTCCCTGGTAAATACGAAATGTTCATGGTCGGAGTCACCTAGTGCAG”, for which the binding signal was 39600 fluorescence intensity (a.u.). As to “TGTAAACATCCCATACTGGCTCTTACGCAAAACTTTCACCCGGAGTCACCTAGTGCAG”, the binding signal is 54100 fluorescence intensity (a.u.). With “TGAGGGCCGCCACGTCCTCATGGCCTCCGCCCCATCGGAGCGGAGTCACCTAGTGCAG”, the binding signal was 7660 fluorescence intensity (a.u.). In the case of “TTGTTTCACCGCTTACGCCACGTGCGCCGCTCAGCTGTATCGGAGTCACCTAGTGCAG”, the binding signal is 9840 fluorescence intensity (a.u.). As for “AGAGGGTGGAGGAGCTGACTAGATTGCACTAGGTCTCGATCGGAGTCACCTAGTGCAG”, the binding signal was 42000 fluorescence intensity (a.u.). Take “TTGCCGGTACTTTGGTACGTCATCCGTGTATAAGTCGGTTCGGAGTCACCTAGTGCAG”: the binding signal was 5840 fluorescence intensity (a.u.).

These data come from paper PMC7819943, “Rice protein-binding microarrays: a tool to detect cis-acting elements near promoter regions in rice”.
